Unmarked numbers belong to inactive results. Results filed as inconclusive are left out. Activity calls are given as the source filed them. Unless noted, calls come from the whole dose curve; as a rule, active = well fitted curve in the direction sought with a large enough effect in the repeat runs; inconclusive = weak or mixed curves; inactive = no such curve, though single readings can be large; an effect the other way counts as inactive or inconclusive.

Experimental findings from PubChem BioAssay (Tox21) are described below.

Assay [1] can be described thus: qHTS assay to identify small molecule antagonists of the estrogen receptor alpha (ER-alpha) signaling pathway using the BG1 cell line in the presence of 0.1 nM 17-beta-estradiol - cell viability counter screen (AID 1259241). Note: nearly all actives have a fitted effect of over 40% in size. Summed up:
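CellTiter-Fluor read (30 min, 37C) on ER-alpha/ERE-luc VM7Luc4E2 cells; 22 hr compound treatment; agonist 0.1 nM E2 final; same-well multiplex.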
(qHTS replaces the single test concentration by a dilution series.)

Assay [2] can be described thus: qHTS assay to identify small molecule antagonists of the androgen receptor (AR) signaling pathway using the MDA cell line in the presence of 0.5 nM R1881 - cell viability counter screen (AID 1259242). Note: nearly all actives have a fitted effect of over 45% in size. An outline of the steps:
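MDA-kb2 cells (human breast carcinoma, stably carrying MMTV-luciferase reporter) were exposed to compounds with 0.5 nM R1881 (final) for 16 hr at 37C, 0% CO2; viability then read as live-cell protease fluorescence (CellTiter-Fluor, 30 min) in the same wells.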

A short description of assay [3]: qHTS assay to identify small molecule HDAC inhibitors (AID 1259364). For activity change, negative = inhibition: top concentration of the series differs between compounds. Note: nearly all actives have a fitted effect of over 45% in size. Note: potency is the fitted concentration of half-maximal effect. An outline of the steps:
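Wild-type HCT-116 cells were plated overnight, exposed to compounds for 2 h at 37 °C, then given HDAC-Glo class I/II luminogenic reagent for 30 min at room temperature before luminescence was read.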

Assay [4] is described as follows: qHTS assay to identify small molecule HDAC inhibitors - cell viability counter screen (AID 1259365). Note: series mostly up to about 92 µM; nearly all actives have a fitted effect of over 50% in size. Summed up:
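To flag cytotoxic hits, 1,500 wild-type HCT-116 cells per well, plated the day before, receive test compounds for 2hr at 37 C before CellTiter-Glo reagent and a luminescence read.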

Assay [5] is described as follows: qHTS assay to identify small molecule agonists of the sonic hedgehog signaling (Shh) pathway - cell viability counter screen (AID 1259366). Note: nearly all actives have a fitted effect of over 50% in size. Note: potency is the fitted concentration of half-maximal effect. Summed up: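 Fluorescence from CellTiter-Fluor reports live cells in this counter screen. NIH/3T3-derived Gli1-Luc reporter cells receive test compounds for 24hr at 37C; reagent goes in at 23hr.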
Assay [6] is described as follows: qHTS assay to identify small molecule agonists of the sonic hedgehog signaling (Shh) pathway (AID 1259368; calls by dose curve; note: series mostly up to about 92 µM; nearly all actives have a fitted effect of over 15% in size). Summed up:
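NIH/3T3-derived 3T3Gli1-Luc cells carrying a stably integrated Gli1 response element–firefly luciferase reporter were plated, left 4 hr at 37 C, then given compounds in DMSO for 24 hr. Luminescence was read 30 min after adding luciferase reagent.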

A short description of assay [7]: qHTS assay to identify small molecule antagonists of the sonic hedgehog signaling (Shh) pathway (AID 1259369; calls by dose curve; note: nearly all actives have a fitted effect of over 45% in size; note: potency is the fitted concentration of half-maximal effect). Summed up:
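NIH/3T3-derived 3T3Gli1-Luc cells with stably integrated Gli1-Luc reporter were preincubated 4hr at 37 C, then given compounds in DMSO plus Shh conditioned medium and incubated 24hr. Firefly luciferase luminescence read after 30min reagent at room temperature.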

The nature of assay [8]: qHTS assay to identify small molecule agonists of the androgen receptor (AR) signaling pathway in the presence of an antagonist - cell viability counter screen (AID 1259379). Note: series mostly up to about 92 µM; nearly all actives have a fitted effect of over 25% in size. Summed up: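 MDA-kb2 human breast carcinoma cells (stable MMTV-luciferase, AR/GR responsive) were seeded 3,000 cells/well, pre-incubated 5 hr at 37C without CO2, then given 3.0uM nilutamide and compounds at 15 concentrations for 16 hr. Viability was read by CellTiter-Fluor fluorescence.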

A short description of assay [9]: qHTS assay to identify small molecule agonists of the estrogen receptor beta (ER-beta) signaling pathway - cell viability counter screen (AID 1259380). Note: nearly all actives have a fitted effect of over 30% in size. Note: potency is the fitted concentration of half-maximal effect. An outline of the steps: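 ER-beta-UAS-bla HEK293T cells in medium with 2% charcoal-stripped FBS were preincubated 6 hr at 37C, dosed with compound in DMSO for 16 hr, then after the bla read, CellTiter-Glo was added for 30 min at room temperature; luminescence recorded.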

Assay [10] in a line: qHTS assay to identify small molecule antagonists of the estrogen receptor beta (ER-beta) signaling pathway - cell viability counter screen (AID 1259382).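 For activity change, negative = cytotoxicity: HEK293T cells carrying ER-beta-UAS-bla reporter stimulated with estradiol; series mostly up to about 92 µM.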 Note: nearly all actives have a fitted effect of over 55% in size. Note: potency is the fitted concentration of half-maximal effect. An outline of the steps: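 ER-beta-UAS-bla HEK293T cells (2,000/well, 2% charcoal-stripped FBS) were pre-incubated 6 hr at 37C, then given compound plus 1nM final 17-beta-estradiol for 16 hr. Viability was read in the same wells by CellTiter-Glo luminescence after 30 min at room temperature.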

Assay [11] is described as follows: qHTS assay to identify small molecule agonists or antagonists of the thyroid stimulating hormone receptor (TSHR) signaling pathway - wild type cell line counter screen (AID 1259384; calls by dose curve). An outline of the steps:
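Counter screen in untransfected Hek293: compounds (15-point titration, triplicate) plus phosphodiesterase inhibitor Ro20-1724 added after 18 h plating; 30 min RT. Intracellular cAMP via competitive d2/cryptate immunoassay, 1 h incubation.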

Assay [12] can be described thus: qHTS assay to identify small molecule antagonists of the sonic hedgehog signaling (Shh) pathway - cell viability counter screen (AID 1259367). Note: nearly all actives have a fitted effect of over 55% in size. Note: potency is the fitted concentration of half-maximal effect. Summed up: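 Using CellTiter-Fluor, viability of Gli1-Luc reporter 3T3 cells is read by fluorescence in the wells used for the Shh luciferase assay. Treatment lasts 23 hr with conditioned medium, then reagent 1 hr at 37C.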

For assay [13], the target named is Thyrotropin receptor (Homo sapiens) (UniProt P16473). The assay can be described thus: qHTS assay to identify small molecule antagonists of the thyroid stimulating hormone receptor (TSHR) signaling pathway (AID 1259385; calls by dose curve; note: nearly all actives have a fitted effect of over 20% in size). An outline of the steps:
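Antagonist mode: compound-treated TSHR-expressing HEK293 cells were stimulated with 1.5 ng/mL TSH (final) in presence of Ro20-1724 for 30 min at RT. HTRF cAMP detection after 1 h; each compound tested at 15 concentrations, triplicate.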

Assay [14] concerns the target Estrogen receptor beta (Homo sapiens) (UniProt Q92731). The assay can be described thus: qHTS assay to identify small molecule agonists of the estrogen receptor beta (ER-beta) signaling pathway (AID 1259377; active = well fitted activation curve with a large enough effect in the signal ratio in the repeat runs, not every such curve was filed as active; the % refers to the signal ratio). Summed up: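 Screening used GripTite ER-beta-UAS-bla cells held in 2% charcoal-stripped FBS medium. After overnight (16 hr) compound incubation at 37C, beta-lactamase activity was detected with a FRET substrate by fluorescence.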

Assay [15] has the same target. The assay can be described thus: qHTS assay to identify small molecule antagonists of the estrogen receptor beta (ER-beta) signaling pathway (AID 1259378; active = well fitted inhibition curve with a large enough effect in the signal ratio in the repeat runs, not every such curve was filed as active; the % refers to the signal ratio). An outline of the steps: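 Antagonist mode: compounds added to beta-lactamase reporter HEK293T ER-beta-UAS cells stimulated with E2 (1nM final), 16 hr at 37C. LiveBLAzer B/G FRET substrate, 2 hours room temperature, fluorescence read-out.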

The target in assay [16] is Estrogen receptor (Homo sapiens) (UniProt P03372). The assay can be described thus: qHTS assay to identify small molecule agonists of the estrogen receptor alpha (ER-alpha) signaling pathway in the presence of an antagonist (AID 1259383; calls by dose curve; note: top concentration of the series differs between compounds; nearly all actives have a fitted effect of over 15% in size). An outline of the steps: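 VM7Luc4E2 cells (endogenous full-length ER-alpha, 4×ERE-luciferase) were precultured 5 days in phenol red-free medium with 10% charcoal-stripped FBS, given 10.0nM ICI-182,780 (final), then treated with compounds at 15 concentrations for 22hr at 37C; luminescence read with ONE-Glo.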
% is set by controls: 0 for no effect and ±100 for the full control effect.

Sequence of Thyrotropin receptor (Homo sapiens) (P16473 whole entry, looked up): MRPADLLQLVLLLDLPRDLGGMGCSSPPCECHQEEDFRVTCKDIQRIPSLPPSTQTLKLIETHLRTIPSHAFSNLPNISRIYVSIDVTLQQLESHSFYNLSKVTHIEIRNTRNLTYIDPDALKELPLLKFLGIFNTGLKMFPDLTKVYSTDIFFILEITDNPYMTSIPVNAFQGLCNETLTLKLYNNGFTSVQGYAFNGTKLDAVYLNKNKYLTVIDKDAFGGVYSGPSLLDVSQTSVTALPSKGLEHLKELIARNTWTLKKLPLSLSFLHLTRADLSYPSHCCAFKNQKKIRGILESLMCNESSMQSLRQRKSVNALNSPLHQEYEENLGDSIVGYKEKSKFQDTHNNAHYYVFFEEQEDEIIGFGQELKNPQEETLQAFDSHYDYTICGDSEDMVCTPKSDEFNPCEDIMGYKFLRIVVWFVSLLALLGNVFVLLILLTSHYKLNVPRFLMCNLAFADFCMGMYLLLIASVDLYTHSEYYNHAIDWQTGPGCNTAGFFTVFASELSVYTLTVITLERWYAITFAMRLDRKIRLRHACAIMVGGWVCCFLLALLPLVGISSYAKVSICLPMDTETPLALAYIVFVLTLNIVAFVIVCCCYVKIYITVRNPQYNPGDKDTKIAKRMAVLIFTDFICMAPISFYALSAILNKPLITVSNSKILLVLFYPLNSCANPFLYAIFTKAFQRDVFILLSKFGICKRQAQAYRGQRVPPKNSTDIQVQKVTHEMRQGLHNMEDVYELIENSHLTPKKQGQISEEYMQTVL
Sequence of Estrogen receptor beta (Homo sapiens) (Q92731 whole entry, looked up): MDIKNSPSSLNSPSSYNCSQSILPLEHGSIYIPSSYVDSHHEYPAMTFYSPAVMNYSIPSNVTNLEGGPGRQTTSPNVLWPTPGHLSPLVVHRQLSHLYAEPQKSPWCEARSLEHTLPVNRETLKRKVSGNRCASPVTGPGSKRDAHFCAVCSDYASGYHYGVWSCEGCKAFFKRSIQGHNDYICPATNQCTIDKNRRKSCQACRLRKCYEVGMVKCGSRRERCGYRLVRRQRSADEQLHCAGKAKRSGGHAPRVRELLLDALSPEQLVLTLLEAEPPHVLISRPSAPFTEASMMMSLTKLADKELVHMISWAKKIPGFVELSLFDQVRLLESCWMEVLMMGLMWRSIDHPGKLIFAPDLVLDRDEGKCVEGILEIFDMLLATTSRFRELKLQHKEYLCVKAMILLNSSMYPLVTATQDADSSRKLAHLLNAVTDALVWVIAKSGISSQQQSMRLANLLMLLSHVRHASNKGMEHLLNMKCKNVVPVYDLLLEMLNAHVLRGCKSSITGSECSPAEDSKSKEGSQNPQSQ
Sequence of Estrogen receptor (Homo sapiens) (P03372 whole entry, looked up): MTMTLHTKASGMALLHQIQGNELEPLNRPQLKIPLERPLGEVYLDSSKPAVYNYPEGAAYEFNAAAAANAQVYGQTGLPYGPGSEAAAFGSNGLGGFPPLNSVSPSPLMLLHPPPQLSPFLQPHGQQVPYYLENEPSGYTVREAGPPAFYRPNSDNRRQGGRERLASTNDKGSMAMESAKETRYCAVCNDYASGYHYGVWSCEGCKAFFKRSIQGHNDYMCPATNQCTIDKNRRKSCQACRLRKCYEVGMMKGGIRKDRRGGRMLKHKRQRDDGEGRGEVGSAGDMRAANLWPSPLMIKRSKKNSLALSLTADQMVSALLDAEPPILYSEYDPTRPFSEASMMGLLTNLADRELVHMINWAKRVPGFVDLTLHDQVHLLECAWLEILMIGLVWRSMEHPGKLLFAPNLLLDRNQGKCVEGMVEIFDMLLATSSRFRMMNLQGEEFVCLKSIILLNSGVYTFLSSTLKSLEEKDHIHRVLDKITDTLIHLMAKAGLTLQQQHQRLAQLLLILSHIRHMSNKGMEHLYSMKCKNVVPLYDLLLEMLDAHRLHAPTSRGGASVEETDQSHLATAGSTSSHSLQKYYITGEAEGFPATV

As for `CCCCCCCC#N`, the Potency result in assay [1], in assay [2], in assay [3], in assay [4], in assay [5] and in assay [8] was “inactive” each time. For the same molecule, the Potency result in assay [9], in assay [10] and in [11] was “inactive” in each case. Also, the molecule was called inactive in [6]. In [7], the Potency was 30.6 µM (active).

`CCc1cc(C2=C(C(=O)O)N(c3ccccc3C(F)(F)F)S(=O)(=O)c3ccccc32)cc2c1OCO2`: the Potency entry in [1], in assay [2], in [3], in [4] and in [7] was “inactive” in each case. The values for the Potency in assay [5], in assay [12] and in [9] were 12.1 µM (active), 12.1 µM (active) and 15.2 µM (active), respectively. For the same molecule, the molecule was classed as inactive in assay [6].

On to `CC(C)O.CC(C)O.CCOC(=O)/C=C(\C)O.CCOC(=O)/C=C(\C)O.[Ti]`, for which the Potency result in assay [1], in assay [2], in assay [3], in assay [4], in [5] and in assay [12] was “inactive” each time. The Potency result in [7], in assay [8], in assay [9], in [10] and in [13] was “inactive” throughout. In addition, the call in assay [6] was inactive.

`Cc1ccccc1S(=O)(=O)O`: the Potency result in assay [1], in [2], in assay [3], in assay [4], in [5] and in assay [12] was “inactive” in each case. The Potency entry in assay [14], in assay [15], in [8], in assay [9], in assay [10] and in [11] was “inactive” each time. Further, the Potency entry in [13] was “inactive”. Further, the outcome in assay [6] was inactive.

As to `CCCCCCCC/C=C\CCCCCCCC(=O)OCC`, the Potency result in assay [1], in assay [2], in assay [3], in [4], in [12] and in [7] was “inactive” each time. Also, the Potency result in assay [8], in [9], in [10] and in [11] was “inactive” throughout. Moreover, the molecule was classed as inactive in assay [6].

In the case of `COc1ccc(C(=O)Nc2nc3ccccc3c(NCc3ccccc3)c2C#N)cc1`, the Potency result in assay [1], in assay [2], in assay [3], in assay [4], in assay [15] and in [8] was “inactive” each time. Besides, the Potency entry in [10] and in assay [16] was “inactive” throughout. Besides, the result in [6] was inactive. The Potency in [9] was 27.3 µM (active).

As to `CN(C)CCCN1c2ccccc2Sc2ccccc21`, the Potency entry in [1], in [2], in assay [3] and in [4] was “inactive” throughout. The result in assay [6] was inactive. Also, the Potency in assay [7] is 11.9 µM (active); in [9], 21.1 µM (active); in [10] it was 26.6 µM (active).

Regarding `CN(C)c1ccc(/C=C/c2ccc([N+](=O)[O-])cc2)cc1`, the activity change, negative = cytotoxicity in [1] was 7.98% [at 8.39 µM]; in [4], -0.457% [at 8.39 µM]; in assay [8], 4.91% [at 8.39 µM]; in [9] it was -2.6% [at 8.39 µM]; in [10] it was -2.95% [at 8.39 µM]. In addition, the viability change, negative = cytotoxic was 4% [at 8.39 µM] in assay [2] and 8.12% [at 8.39 µM] in assay [12]. Besides, the Potency in assay [3] was 0.872 µM (active). In addition, the activity change in [6] is 7.46% [at 8.39 µM]. Further, the results for the activity change, negative = inhibition in [7] and in [13] were 48% [at 8.39 µM] and -4.14% [at 8.39 µM], respectively.

Consider `CC/C=C\CCOC(=O)CC`, for which the Potency entry in assay [1], in assay [2], in [3], in [4], in assay [5] and in assay [12] was “inactive” in each case. Besides, the Potency result in assay [7], in assay [8], in assay [9], in assay [10], in assay [11] and in [13] was “inactive” throughout. Besides, the call in assay [6] was inactive.

Consider `C/C=C/C(=O)CC`, for which the activity change, negative = cytotoxicity in assay [1] is 0.659% [at 19 µM]; in assay [4], -0.534% [at 19 µM]; in [8], 0.797% [at 19 µM]; in assay [9], 5.9% [at 19 µM]; in [10], 2.99% [at 19 µM]. Further, the viability change, negative = cytotoxic in assay [2] is -0.0358% [at 19 µM]; in [5], 14.7% [at 19 µM]. For the same molecule, the figures for the activity change, negative = inhibition in [3] and in assay [13] were -0.325% [at 19 µM] and 0.568% [at 19 µM], respectively. For the same molecule, the activity change in [6] was -3.94% [at 18.9 µM]. In assay [7], the Potency is 5.9 µM (active). The activation in assay [14] was -1.08% [at 19 µM]. Also, in assay [16], the Potency result is “inactive”. For the same molecule, in assay [11], the cAMP activity change was -0.0314% [at 18.9 µM, active compounds read high].
